Source: the supplement of paper PMC6555819

Experiments:
Test in all cases: PBM binding z-score (relative to random genomic background probes); higher = stronger binding; sequences stand for … in GC…GCGATTGACAGCGTAGAATGAAGG
[1] = tested on: FXR:RXRa (NR concentration 270 nM, RXRa partner concentration 90 nM)
Method in brief: (§1)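 Antibodies against each partner of ligand-free nuclear receptor dimers (one per run) detected binding on custom Agilent 4×180K protein-binding microarrays after 1 h incubation. The double-stranded probes had 34-nt variable regions carrying direct-repeat seeds, single-nucleotide variants, half-site ablations and random human genomic background sequences. Binding z-scores, from regression-normalized fluorescence, use the random background probes as reference.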

[2] = tested on: LXRa:RXRa (NR concentration 270 nM, RXRa partner concentration 90 nM)
Method in brief: as §1

[3] = tested on: LXRa homodimer (NR concentration 270 nM)
Method in brief: as §1

[4] = tested on: LXRb:RXRa (NR concentration 270 nM, RXRa partner concentration 90 nM)
Method in brief: as §1

[5] = tested on: LXRb homodimer (NR concentration 270 nM)
Method in brief: as §1

[6] = tested on: PPARa:RXRa (NR concentration 270 nM, RXRa partner concentration 90 nM)
Method in brief: as §1

[7] = tested on: PPARg:RXRa (NR concentration 180 nM, RXRa partner concentration 90 nM)
Method in brief: as §1

[8] = tested on: PPARg:RXRa 270nM:90nM, anti-RXR (NR concentration 270 nM, RXRa partner concentration 90 nM)
Method in brief: as §1

[9] = tested on: PPARg:RXRa 30nM:10nM, anti-RXR (NR concentration 30 nM, RXRa partner concentration 10 nM)
Method in brief: as §1

[10] = tested on: PPARg:RXRa 90nM:30nM, anti-RXR (NR concentration 90 nM, RXRa partner concentration 30 nM)
Method in brief: as §1

[11] = tested on: PPARg:RXRa DBDmut IVT, anti-RXR (DBD mutation: RXRa K156A/R161A, NR concentration 270 nM, RXRa partner concentration 90 nM)
Method in brief: as §1

[12] = tested on: PPARg:RXRa IVT, anti-PPARg (NR concentration 270 nM, RXRa partner concentration 90 nM)
Method in brief: as §1

[13] = tested on: PPARg DBDmut:RXRa IVT, anti-PPARg (DBD mutation: PPARg1 K132A/R137A, NR concentration 270 nM, RXRa partner concentration 90 nM)
Method in brief: as §1

[14] = tested on: PPARg DBDmut IVT, anti-PPARg (DBD mutation: PPARg1 K132A/R137A, NR concentration 270 nM)
Method in brief: as §1

[15] = tested on: PPARg homodimer (NR concentration 180 nM)
Method in brief: as §1

[16] = tested on: PXR:RXRa (NR concentration 270 nM, RXRa partner concentration 90 nM)
Method in brief: as §1

[17] = tested on: PXR homodimer (NR concentration 270 nM)
Method in brief: as §1

[18] = tested on: RARa:RXR (NR concentration 270 nM, RXRa partner concentration 90 nM)
Method in brief: as §1

[19] = tested on: RARa homodimer (NR concentration 270 nM)
Method in brief: as §1

[20] = tested on: RARb:RXRa (NR concentration 270 nM, RXRa partner concentration 90 nM)
Method in brief: as §1

| Sequence | PBM binding z-score [1] | PBM binding z-score [2] | PBM binding z-score [3] | PBM binding z-score [4] | PBM binding z-score [5] | PBM binding z-score [6] | PBM binding z-score [7] | PBM binding z-score [8] | PBM binding z-score [9] | PBM binding z-score [10] | PBM binding z-score [11] | PBM binding z-score [12] | PBM binding z-score [13] | PBM binding z-score [14] | PBM binding z-score [15] | PBM binding z-score [16] | PBM binding z-score [17] | PBM binding z-score [18] | PBM binding z-score [19] | PBM binding z-score [20] |
| --- | --- | --- | --- | --- | --- | --- | --- | --- | --- | --- | --- | --- | --- | --- | --- | --- | --- | --- | --- | --- |
| ACTAGTAGTTGAGACGAGGGCAACCGATAGGTTG | 0.415 | 0.0058 | -0.401 | -0.109 | -0.494 | 0.237 | 0.537 | -0.227 | -0.398 | -0.329 | -0.0209 | 0.386 | -0.147 | -0.849 | -0.115 | 1.63 | 0.115 | 0.6 | 0.181 | 0.978 |
| CCTCGGAGGACAACAGGAGGTCAGATCTGCCAGA | 1.11 | 2.26 | 2.76 | 1.83 | -0.568 | 1.91 | 0.67 | 0.241 | -0.484 | -0.22 | 0.382 | 0.149 | -0.732 | -1.41 | 1.21 | 2.05 | 0.364 | 2.18 | 0.26 | 2.81 |
| GTACCAAGGTGAATAGGTCGTTGCTGAGTAGGCG | 0.799 | 0.799 | -0.43 | 0.493 | -0.623 | 2.23 | 1.21 | 1.71 | -0.00379 | 1.18 | 1.82 | 2.55 | -0.221 | 0.00615 | 0.964 | 0.496 | -0.427 | 1.55 | -0.268 | 1.96 |
| TCATATAGGTAAACAGGTGAAAGACCGTAAGTTA | 0.974 | 0.774 | 0.26 | 0.571 | -0.084 | 2.47 | 3.45 | 3.63 | 4.12 | 4.03 | 4.76 | 4.63 | 1.09 | 1.03 | 1.16 | 0.687 | 0.35 | 1.22 | 1.07 | 0.77 |
| TCGAGTAGGTTAGTCCGGGCATTCAGCCAACATA | -0.219 | 0.109 | 0.0222 | -0.106 | -1.05 | 0.14 | -0.395 | 0.281 | 0.992 | 0.409 | 1.83 | 1.17 | -0.501 | -0.393 | -0.627 | -0.337 | -0.362 | -0.0826 | -1.14 | 0.232 |
| CCGACTGGGGCATAAGGTTAACATAAGCCAGCCC | 0.54 | 1.08 | -0.335 | 0.945 | -1.21 | 2.22 | 2.6 | 3.42 | 1.27 | 2.84 | 3.23 | 3.36 | -0.239 | -1.26 | 0.548 | 0.636 | -0.242 | 1.51 | -0.431 | 1.88 |
| ACCGACAGGTGAGTGAAGGTAACTCAGCTGGACG | 0.184 | -0.107 | -0.658 | -0.575 | -0.831 | 0.00904 | 0.444 | 0.0898 | -0.38 | -0.0157 | 0.224 | 0.64 | 0.0319 | -0.41 | -0.391 | -0.571 | -0.481 | -0.0449 | -0.642 | 0.605 |
